Screening data from PubChem BioAssay.
CYP2C19 activ – increases human CYP2C19 enzyme activity. 96,000 tested, under 10 active. AID 1025. activation factor at 5 µM. recombinant CYP2C19, luciferin-H EGE luminescence; active compounds read high; 0 = fully inhibited enzyme, 1 = untreated enzyme. P33261;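 active = activation factor of at least 2 at 5 µM in the primary screen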;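 note: 0 = wells with 2.5 mM tranylcypromine and 1 = vehicle-only wells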
Target sequence (P33261 whole entry, looked up): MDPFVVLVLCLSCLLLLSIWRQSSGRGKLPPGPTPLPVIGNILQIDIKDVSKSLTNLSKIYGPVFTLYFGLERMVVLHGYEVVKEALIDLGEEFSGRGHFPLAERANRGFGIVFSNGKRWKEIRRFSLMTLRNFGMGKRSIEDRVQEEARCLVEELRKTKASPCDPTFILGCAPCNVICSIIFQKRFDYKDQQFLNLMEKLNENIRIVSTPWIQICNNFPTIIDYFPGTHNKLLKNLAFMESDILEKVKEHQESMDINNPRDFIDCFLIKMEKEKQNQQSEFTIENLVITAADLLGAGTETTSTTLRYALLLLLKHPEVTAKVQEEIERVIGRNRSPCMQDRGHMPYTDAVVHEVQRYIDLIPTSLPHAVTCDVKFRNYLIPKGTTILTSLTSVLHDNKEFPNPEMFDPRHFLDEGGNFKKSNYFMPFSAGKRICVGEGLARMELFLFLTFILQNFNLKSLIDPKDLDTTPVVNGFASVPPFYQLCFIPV
CYP2C9 inh – inhibitors of human CYP2C9 | P11712 | CYP2C9 Supersomes, luciferin-H conversion, luminescence | inhibition, % at 5 µM | 96,000 compounds, 20% hits | AID 777;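 active = blocking of liver enzyme CYP2C9 beyond about 50% at 5 µM, limit read from the data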
CYP2C19 inhib – inhibitors of human CYP2C19; P33261; CYP2C19 Supersomes, luciferin-H EGE luminescence, 30 min; inhibition, % at 5 µM; 96,000 compounds, 21% hits; AID 778;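 active = CYP2C19 inhibition above a set limit at 5 µM in the primary screen, cut at about 50% in these data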;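 note: plate controls were negative control wells for no effect and 2.5 mM tranylcypromine positive control for full effect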
Measles CPE – protection of cells from measles virus. Measles virus-infected cells, CPE protection, absorbance. protection (pct of control), % at 4 µM. 140,000 compounds, 1.5% hits. AID 841; in the data active = protection mostly above about 24%, no sharp cut-off; inactive = mostly below about 26%
CYP2C9 act – CYP2C9 (human) activation. activation factor at 5 µM. 96,000 compounds, 1.4% hits. recombinant CYP2C9, luciferin-H conversion, luminescence; active compounds read high; factor 1 = untreated enzyme, 0 = blocked;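 active = activation factor of 2 or more for CYP2C9 at a 5 µM dose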;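 note: 0 = sulfaphenazole-blocked wells and 1 = vehicle-only wells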
The depositor's hits bear a star; x = no result shown. Sampled rows, rich in hits. Any-hit rate of the full collection: about 22%.

SMILES | CYP2C19 activ | CYP2C9 inh | CYP2C19 inhib | Measles CPE | CYP2C9 act
COCc1nnc(NC(=O)c2ccc(S(=O)(=O)N(C)C3CCCCC3)cc2)o1 | 1 | 76* | -4 | 18 | 0.2
CCOc1ccccc1C(=O)NC1CC2CCCC(C1)N2C1CC1 (configuration not stated) | 0.8 | 69* | 22 | 4 | 0.3
O=C(CSc1nnc(Cn2nnc3ccccc32)o1)N(Cc1ccc(F)cc1)c1ccccc1 | 0.7 | 59* | 32 | 12 | 0.4
COC(=O)CN(c1ccccc1C)S(C)(=O)=O | 1 | -6 | 3 | 6 | 1.1
CC(C)CNC(=O)c1cccc(NC(=O)c2ccco2)c1 | 1 | 6 | -4 | 22* | 0.9
COc1cc(/C=C2/CCC/C(=C\c3cc(O)c(OC)c(Cl)c3)C2=O)cc(Cl)c1O | 0.8 | -55 | 20 | 8 | 1.6
O=C(CN(C(=O)CSc1nc2ccccc2o1)c1ccccc1)NC1CCCCC1 | 0.2 | 50 | 77* | 19 | 0.5
C=CCn1c(SCC(=O)Nc2sccc2C(N)=O)nc2sc(CC)cc2c1=O | 0.7 | 66* | 34 | 11 | 0.3
c1ccc(CCn2nnnc2CN2CCc3ccccc32)cc1 | 0 | 86* | 98* | 6 | 0.1
Cc1cc2ncn(N)c2cc1C | 1.1 | -14 | -11 | 3 | 1.1
Cc1ccc(N2CN(Cc3cccnc3)CNC2=S)cc1 | x | x | x | 20 | x
CCc1c(C)sc(NC(=O)c2cccs2)c1C(=O)OC(C)C | 0.5 | 64* | 51* | 14 | 0.4
O=C(NC1CCCCC1)N1CCCc2ccccc21 | 0.5 | 14 | 53* | 2 | 0.9
CCCNS(=O)(=O)c1ccc(CCC(=O)Nc2cc(Cl)ccc2Oc2ccccc2)cc1 | x | x | x | 2 | x
C#CCOc1nc(OCC#C)nc(OCC#C)n1 | 0.1 | 40 | 89* | 0 | 0.6
CSc1nnc(CSCc2ccc(Cl)cc2Cl)n1-c1ccccc1 | 0.4 | 70* | 59* | 10 | 0.3
CCOC(=O)c1c(C)nc(SC)c(C#N)c1-c1ccccc1 | x | x | x | 6 | x
Cc1noc(C)c1S(=O)(=O)N1CCCC(C(=O)NCCc2ccc(Cl)cc2)C1 (configuration not stated) | 0.3 | 44 | 69* | 18 | 0.6
COCCN(C(=O)c1csnn1)C(C(=O)NC1CCCCC1)c1sccc1C (configuration not stated) | 0.8 | -7 | 24 | 15 | 1.1
NC(=O)c1cc2ccc(O)cc2oc1=Nc1ccccc1 | 1.1 | 13 | -8 | 30* | 0.9
COc1ccccc1N(CC(=O)Nc1ccc2c(c1)OCCO2)S(C)(=O)=O | 1 | 31 | -2 | 5 | 0.7
Cc1csc(NC(=O)CCSCCc2ccccn2)n1 | 0.4 | 41 | 61* | 21 | 0.6
CCCCNc1nc(-c2ccccc2)cc(C(F)(F)F)c1C(N)=O | x | x | x | 7 | x
Cc1cccc(C)c1NC(=O)COC(=O)c1cc(-c2cccnc2)nc2ccccc12 | x | x | x | 7 | x
Cc1nc2nc(C)c(CCC(=O)NCCC3=CCCCC3)c(C)n2n1 | 1 | 2 | 1 | 4 | 1
SMILES | CYP2C19 activ | CYP2C9 inh | CYP2C19 inhib | Measles CPE | CYP2C9 act
CCCc1n[nH]c2c1C(=O)CC(C)(C)C2 | 1 | -7 | 1 | 24 | 1.1
Oc1ccc(C=Nc2cccc3ncccc23)c(O)c1 | 1 | -4 | -1 | 6 | 1
COc1ccc(NC(=O)CCC2COc3ccccc3O2)c(OC)c1 (configuration not stated) | 0.2 | 26 | 83* | 20 | 0.7
COc1cc(C)c(S(=O)(=O)NCc2ccc3c(c2)OCO3)cc1C | 0 | 84* | 100* | 3 | 0.2
CCOC(=O)c1ccccc1NC(=O)c1n[nH]c(=O)c2ccccc12 | x | x | x | 6 | x
COc1ccc(C(=O)N/N=C/c2ccc(OC(=O)c3ccccc3)cc2)cc1 | x | x | x | 4 | x
NC(=O)C1CCN(c2nnnn2-c2ccccc2)CC1 | 0.6 | 10 | 42 | 4 | 0.9
COc1ccc(-c2nc(CSCC(=O)N3CCc4ccccc43)c(C)o2)cc1OC | 0.9 | 50 | 13 | 4 | 0.5
